About 25,000 (6.9%) of roughly 360,000 compounds were called active. Where a call stands in place of a potency, no number is given. About 9% were inconclusive and are not listed. This is one part of a sample in which actives are shown more often than they occur. Calls come from the whole dose curve; as a rule, active = well fitted inhibition curve with a large enough effect; inconclusive = small, poorly fitted or top-dose-only effect; inactive = flat fitted curve, though single readings scatter.
Target: Luciferin 4-monooxygenase (Photinus pyralis) (UniProt P08659)
Sequence (P08659 whole entry, looked up): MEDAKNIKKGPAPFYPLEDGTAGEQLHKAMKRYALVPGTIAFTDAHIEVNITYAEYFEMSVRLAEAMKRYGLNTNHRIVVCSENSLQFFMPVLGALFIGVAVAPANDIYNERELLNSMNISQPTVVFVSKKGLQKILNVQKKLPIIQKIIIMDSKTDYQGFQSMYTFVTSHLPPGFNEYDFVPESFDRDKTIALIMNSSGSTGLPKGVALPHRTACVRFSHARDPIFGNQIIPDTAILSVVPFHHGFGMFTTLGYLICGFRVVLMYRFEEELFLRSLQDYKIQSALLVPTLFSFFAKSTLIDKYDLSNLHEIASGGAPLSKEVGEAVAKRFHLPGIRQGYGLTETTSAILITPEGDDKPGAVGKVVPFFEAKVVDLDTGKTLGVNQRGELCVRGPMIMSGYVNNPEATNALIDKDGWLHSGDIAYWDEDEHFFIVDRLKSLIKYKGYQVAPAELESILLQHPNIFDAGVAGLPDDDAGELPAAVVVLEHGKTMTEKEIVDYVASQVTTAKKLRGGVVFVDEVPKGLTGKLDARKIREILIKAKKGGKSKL
Test: qHTS profiling assay for firefly luciferase inhibitor/activator using purifed enzyme and Km concentrations of substrates (counterscreen for miR-21 project); note: nearly all actives have a fitted effect of over 55% in size
Details: purified FLuc, luminescence inhibition; series mostly up to 57.5 µM
How it was run: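 Purified P. pyralis luciferase, 10 nM final, with Km-level 10 uM D-luciferin and 10 uM ATP in 50 mM Tris acetate pH 7.5, 10 mM Mg acetate, 0.01% Tween-20, 0.05% BSA; 6-point qHTS titration about 60 µM downward; luminescence read.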
Potency is the fitted concentration of half-maximal effect.

Compound	Potency
COc1ccc(NC(=O)Cn2c(=O)n(Cc3ccc(C(=O)NCc4ccccc4Cl)cc3)c(=O)c3ccccc32)cc1	inactive
CCc1ccccc1NC(=O)CSc1nc(C)c(C(=O)Nc2ccccc2)c(-c2ccc(Cl)cc2)c1C#N	inactive
Cc1nc(N2CCOCC2)nc2c1CCCC2	inactive
CCCCNC(=O)CSc1nc2cc3c(cc2c(=O)n1CCCCCC(=O)NCc1ccc2c(c1)OCO2)OCO3	inactive
CC(C)(C)c1ccc(C(=O)NCCC(=O)NCc2ccco2)cc1	inactive
CN1C(=O)/C(=C/c2ccco2)SC1=Nc1cccc(C(=O)O)c1	inactive
Cc1ccc(-c2nn(-c3ccccc3)cc2/C=N/NC(=O)c2ccc3c(c2)OCO3)cc1	4.26 µM (active)
COc1ccccc1CNC(=O)NCc1noc2ccc(C)cc12	inactive
CCOC(=O)CC1(NC(=O)c2cc(COc3cncc(Cl)c3)on2)CCCCC1	inactive
Cc1cc(NC(=O)c2cccc(N3C(=O)CCC3=O)c2)no1	inactive
Cc1ccc2c(N)c(C(=O)c3ccccc3)sc2n1	21.3 µM (active)
N#Cc1ccc(-c2nc3cc(C#N)c(C#N)cc3nc2-c2ccccc2)cc1C#N	inactive
CN(c1ccccc1)S(=O)(=O)c1cccc(NC(=O)Cc2ccc(Cl)cc2)c1	inactive
CC(=O)Nc1ccc(NC(=S)NC(=O)/C=C/c2ccccc2)cc1	inactive
O=c1c(-c2ccccc2)coc2cc(O)ccc12	15.1 µM (active)
CC(Oc1ccc(Br)cc1)C(=O)NC1CCCCCC1 (centres undefined)	inactive
Cc1cc(=O)[nH]c(N/N=C/c2ccc3c(c2)OCCO3)n1	10.7 µM (active)
O=S(=O)(c1ccc2nc(NCc3ccccc3Cl)ccc2c1)N1CCCCC1	inactive
Cc1ccc(CNC(=O)CCc2c(C)nn(-c3ccc(N4CCCC4)nn3)c2C)cc1	inactive
CC(C)c1ccc(/C=C/C(=O)NCCCN2CCOCC2)cc1	21.3 µM (active)
CC1=C(C(=O)OCc2ccccc2)C(c2ccc(C(F)(F)F)cc2)NC(=O)N1CCCCCC(=O)O (centres undefined)	inactive
Cc1cc2nc3c(=O)n(Cc4ccccc4)c(=O)[nH]c3nc2cc1N	inactive
COc1ccc(OCCNC(=O)c2cc(C3CC3)nc3c2cnn3C(C)C)cc1	inactive
COCCCNC(NC(=O)c1ccc(C)cc1)C(Cl)(Cl)Cl (centres undefined)	inactive
COc1cc(Nc2nc(-c3ccc(OC)c(OC)c3)nc3ccccc23)cc(OC)c1	inactive
C[C@@H]1NC(=O)[C@@]2(C)[C@@H](c3ccccc3)[C@H]3COc4ccccc4[C@@H]3N2C1=O	inactive

Compound	Potency
O=C(N/N=C/c1cccc(OCc2ccccc2)c1)c1ccc(Br)o1	21.3 µM (active)
O=C(CCS(=O)(=O)c1ccc2c(c1)NC(=O)CO2)Nc1cccc(C(F)(F)F)c1	inactive
O=C(Cn1cnc([N+](=O)[O-])n1)NCCc1ccccc1	inactive
Cc1oc2ncn(CC(C)C)c(=O)c2c1C(=O)N1CCN(c2ccccc2F)CC1	inactive
CC(C)C(NS(=O)(=O)c1cccs1)C(=O)Nc1nc(C(C)(C)C)cs1 (centres undefined)	inactive
Cc1ccccc1N1CC(C(=O)Nc2nnc(SCCC3OCCO3)s2)CC1=O (centres undefined)	inactive
COc1ccc(CCNC(=O)CCCn2c(=O)c3ccccc3n(Cc3ccc(F)cc3Cl)c2=O)cc1OC	inactive
Cc1cc(Cl)ccc1OCc1nc(-c2ccncc2)no1	10.7 µM (active)
COc1cccc(CNC(=O)c2ccc3c(c2)sc2nc(-c4cccc(OC)c4)cn23)c1	inactive
O=C(CN1CCc2ccccc2C1)Nc1cccc(S(=O)(=O)N2CCOCC2)c1	inactive
O=C1CC(c2nnc(Cc3ccc(Cl)cc3)o2)CN1c1ccccc1 (centres undefined)	inactive
O=C(OC1CCOC1=O)c1ccc(-c2nc3ccccc3s2)s1 (centres undefined)	0.19 µM (active)
Cc1c(C)n(Cc2ccc(Cl)cc2)c2ccc(C(=O)NCCc3ccc(S(N)(=O)=O)cc3)cc12	inactive
O=C(CCNC(=O)c1ccccc1Cl)NCc1ccco1	inactive
O=C(NCCCN1CCOCC1)c1cc(-c2ccccc2F)no1	inactive
COc1ccc(Oc2coc3cc(OC(=O)c4cncc(Br)c4)ccc3c2=O)cc1	inactive
O=C(Nc1ccc(Oc2ccccc2)cc1)c1ccco1	5.36 µM (active)
COCCn1cnnc1SCC(=O)Nc1cccc(S(=O)(=O)N2CCCCC2)c1	inactive
CC(C)(C)OC(=O)N1CCC(c2c(C(=O)NCCc3ccsc3)cnn2-c2ccc(F)cc2F)CC1	inactive
CCC(NC(=O)c1ccccc1NC(=O)c1ccccc1)C(=O)NNC(=O)CSc1nc2ccccc2o1 (centres undefined)	inactive
COc1ccc(-c2nc(Cn3c(=O)cc(C)c4c(C)nn(-c5ccccc5)c43)c(C)o2)c(OC)c1	inactive
CCOC(=O)Cc1ccc(NC(=O)Nc2c[nH]c(=O)[nH]c2=O)cc1	inactive
C=C(C)C(=O)Nc1cccc(C(C)=O)c1	inactive
Nc1c(NCCc2ccccc2)c2ccccc2oc1=O	inactive
Cc1ccc(OCCSc2nc(C)c(Cc3ccccc3)c(=O)[nH]2)cc1	inactive
COc1ccccc1N1CCN(c2ncnc3onc(-c4ccc(F)cc4)c23)CC1	inactive

Compound	Potency
CN(Cc1ccc(F)cc1)C(=O)COc1ccc2ccccc2c1	inactive
CCCOC(=O)C1=C(C)NC2=C(C(=O)C(C(=O)OC)C(C)C2)C1c1ccc(N(C)C)cc1 (centres undefined)	inactive
COc1ccc(NC(=S)NC2CCS(=O)(=O)C2)cc1 (centres undefined)	inactive
NS(=O)(=O)c1cc(C(=O)OCC(=O)NNC(=O)c2ccccc2)ccc1Cl	inactive
CC(=O)NS(=O)(=O)c1ccccc1	inactive
Cc1cc(C)c(C#N)c(SCC(=O)N(CC(C)C)C2CCS(=O)(=O)C2)n1 (centres undefined)	inactive
Nc1nonc1-n1nnc(C(=O)N/N=C/c2c[nH]c3ccccc23)c1-c1ccccc1	inactive
O=C(O)c1cccc(N=NN2CCCCCC2)c1	6.75 µM (active)
CC1CCC(N2CC(=O)N(CCC3=CCCCC3)C(c3ccc(F)cc3)C2=O)CC1 (centres undefined)	inactive
COc1ccc(OC)c(/C=C/C(=O)c2ccc3c(c2)OCO3)c1	4.78 µM (active)
Cc1ccc(Cl)cc1NC(=O)COC(=O)CC(C)(C)C	inactive
CCCOC(=O)c1ccc(N2C(=O)c3ccccc3C2=O)cc1	inactive
Cc1occc1-c1nnc(SCC(=O)NC2(C#N)CCCC2)n1C	inactive
CC(C)(C)c1nnc(N/N=C/c2ccc(O)cc2)n(N)c1=O	13.5 µM (active)
Cn1nnnc1SCCCNCc1cccc(OCc2ccc(Cl)cc2)c1	inactive
COc1ccc(CC(=O)NCCc2sc3nc(-c4ccc(OC)cc4)nn3c2C)cc1	inactive
COc1ccc(S(=O)(=O)NCc2cccn2Cc2cccc(C)c2)cc1	inactive
COc1cccc2c(N/N=C/c3ccco3)cc(C)nc12	inactive
COC(=O)C1(C)NC(c2ccc(C)cc2)C2C(=O)N(c3ccc(F)cc3)C(=O)C21 (centres undefined)	inactive
Cc1ccc(NC(=O)NC2CCCCC2)cc1S(=O)(=O)N1CCOCC1	inactive
Cn1cc(CCC(=O)NCc2ccc3c(c2)OCO3)c2ccccc21	inactive
CC(=O)NC12CC3CC(C1)CC(C(=O)N1CCN(S(=O)(=O)c4cccs4)CC1)(C3)C2	inactive
Cc1ccc(NC(=O)c2cccs2)cc1S(=O)(=O)N(C)C	15.1 µM (active)
O=C(CN1CCN(C(=O)c2cccc(F)c2)CC1)Nc1ccccc1F	inactive
Cc1csc(NC(=O)Nc2ccccc2[N+](=O)[O-])n1	4.78 µM (active)
Cc1ccc(OCC(=O)OCc2cc(=O)n3nc(C4CC4)sc3n2)cc1C	inactive

Compound	Potency
CCCn1ccc2c(OCC(=O)NCc3ccc(F)cc3)cccc2c1=O	inactive
CCOc1ccc(N(CC)C(=O)c2cc3c(=O)oc4ccccc4c3s2)cc1	inactive
CCOc1ccc(NC(=O)NNC(=O)c2ccc(Cl)cc2Cl)cc1	inactive
Cc1cc(Cl)ccc1OCC(=O)N(Cc1ccc(N(C)C)cc1)C1CCS(=O)(=O)C1 (centres undefined)	inactive
O=[N+]([O-])c1ccc(N/N=C2/CCCCC2c2ccccn2)c([N+](=O)[O-])c1 (centres undefined)	inactive
COc1ccc(CCNC(=O)c2ccc(-n3c(C)cc4c3CCCC4)cc2)cc1OC	inactive
O=C(/C=C\NCC(=O)c1ccccc1)c1ccccc1	12 µM (active)
Cc1ccc(O)c(NC(=O)c2cc(-c3ccco3)on2)c1	6.01 µM (active)
CCc1nc2ccccc2c(C(=O)NCc2ccc(OC)cc2)c1C	inactive
Cc1ccc(C)c(N2CCN(CCCNC(=O)Nc3ccc(Cl)cc3)CC2)c1	inactive
O=C(CNC(=O)c1ccc(Br)o1)Nc1ccccc1	inactive
O=C(O)c1ccc(NS(=O)(=O)c2ccc3c(c2)C(=O)c2cc(S(=O)(=O)Nc4ccc(C(=O)O)cc4)ccc2-3)cc1	23.9 µM (active)
Cc1ccc(N(NC(=O)C(C)(C)O)C(=O)c2ccccc2)cc1C	inactive
CCc1nnc(SCC(=O)Nc2cc(OC)ccc2OC)nc1CC	inactive
CCc1nnc2c3ccccc3nc(N3CCN(c4ccc(C)cc4C)CC3)n12	inactive
COc1ccc(-c2[nH]c3c(c2-c2c(-n4cccc4)n(C)c(=O)n(C)c2=O)c(=O)n(C)c(=O)n3C)cc1	inactive
Cc1sc2ncn(CC(=O)N3CCN(c4ccc(F)cc4)CC3)c(=O)c2c1S(=O)(=O)N1CCN(c2ncccn2)CC1	inactive
CC1(C)CC(=O)C=C(c2ccc3ncccc3c2)C1	inactive
C=CCNC(=S)NNC(=O)COc1c(Cl)cc(Cl)cc1Cl	inactive
CCOc1ccc(C2CC(=O)c3c([nH]c(C(=O)OCc4ccccc4)c3C)C2)cc1 (centres undefined)	inactive
CCCCN(Cc1ccccc1)C(=O)C1CCN(Cc2sccc2C)CC1	inactive
O=C(O)c1ccc(Cn2c(SCc3ccc(F)cc3)nc3ccncc32)cc1	16.9 µM (active)
CC(CO)N1CCS(=O)(=O)CC1 (centres undefined)	inactive
CCc1cccc(-n2nnc(-c3nsc(NC(=O)c4ccc(C)cc4)n3)c2C)c1	inactive
COc1cccc(NC(=O)C2CCN(c3cc(C)nc4c(-c5ccc(Cl)cc5)c(C)nn34)CC2)c1	inactive
Cc1cc(C(=O)Nc2ccc(C)c(S(=O)(=O)N3CCOCC3)c2)c2ccccc2n1	inactive
